# Test results from the supplement of paper PMC6555819.
# What was measured:
# Assay in all cases: PBM binding z-score (relative to random genomic background probes); higher = stronger binding; sequences stand for … in GC…GCGATTGACAGCGTAGAATGAAGG
# [1] = tested on: FXR:RXRa (NR concentration 270 nM, RXRa partner concentration 90 nM)
# Summary of the method: (§1)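 Scanned fluorescence from custom Agilent 4×180K protein-binding microarrays was regression-normalized. Binding z-scores use random background probes as reference. Ligand-free nuclear receptor dimers were incubated on the arrays for 1 h and detected with antibodies against each partner (one per run).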
# [2] = tested on: LXRa:RXRa (NR concentration 270 nM, RXRa partner concentration 90 nM)
# Summary of the method: as §1
# [3] = tested on: LXRa homodimer (NR concentration 270 nM)
# Summary of the method: as §1
# [4] = tested on: LXRb:RXRa (NR concentration 270 nM, RXRa partner concentration 90 nM)
# Summary of the method: as §1
# [5] = tested on: LXRb homodimer (NR concentration 270 nM)
# Summary of the method: as §1
# [6] = tested on: PPARa:RXRa (NR concentration 270 nM, RXRa partner concentration 90 nM)
# Summary of the method: as §1
# [7] = tested on: PPARg:RXRa (NR concentration 180 nM, RXRa partner concentration 90 nM)
# Summary of the method: as §1
# [8] = tested on: PPARg:RXRa 270nM:90nM, anti-RXR (NR concentration 270 nM, RXRa partner concentration 90 nM)
# Summary of the method: as §1
# [9] = tested on: PPARg:RXRa 30nM:10nM, anti-RXR (NR concentration 30 nM, RXRa partner concentration 10 nM)
# Summary of the method: as §1
# [10] = tested on: PPARg:RXRa 90nM:30nM, anti-RXR (NR concentration 90 nM, RXRa partner concentration 30 nM)
# Summary of the method: as §1
Sequence,PBM binding z-score [1],PBM binding z-score [2],PBM binding z-score [3],PBM binding z-score [4],PBM binding z-score [5],PBM binding z-score [6],PBM binding z-score [7],PBM binding z-score [8],PBM binding z-score [9],PBM binding z-score [10]
CCGACTGGAGCATAAGGTTACCATAAGCCAGCCC,0.0844,1.93,0.131,0.754,-0.551,0.887,0.85,1.49,-0.133,0.657
CCAGACAGGTGAAAGGTAACACAGTCTGGTACGC,0.883,0.799,-0.29,0.919,-0.313,3.54,5.85,6.13,4.72,6.42
TCATATAGGCAAAGGTGAAAGTCGAACGATATGA,0.772,1.05,-0.253,1.07,-0.302,2.98,3.35,4.39,3.88,4.56
ATCTCTAGGTAACCAAGTTCAGTGACTGCCGAAC,0.544,1.09,1.07,0.872,0.838,1.24,0.732,1.15,0.402,0.958
TCTAGTTGGTCACGGAGATCACACACGACGGGTA,0.323,0.174,0.394,0.575,0.153,0.929,1.16,2.06,2.93,2.31
TCTTGTAGATCAACAGAAGGTTAAGAAAGATCGA,0.396,1.11,0.0845,0.953,-0.0831,1.27,0.104,1.35,2.82,2.04
CATGCTAGGTCAATGGTCAGCTAAAGCAGCTCGC,3.18,2.65,0.2,1.38,0.174,3.04,4.43,4.63,2.27,4.38
CCTACTGGGCCATTCAGAGGTCATTGGTCATATG,2.52,4.22,7.04,3.5,0.551,3.65,2.66,3.38,1.1,2.4
CCTTACGCGTCACTGACAGGTTATAGCATTTGGA,0.188,0.449,0.568,0.697,0.644,0.558,0.31,0.128,0.0399,0.241
ATCTCTAGGTAAGACTCAGTTCAGTGAGGAACGC,0.151,0.565,0.658,-0.0789,0.649,0.134,0.166,0.25,0.0695,0.181
ACTAGCAGGCCAATGGTCACTCAAGATTAGTCCG,-0.525,-0.42,-0.46,-0.417,-0.678,0.789,2.17,3.26,0.959,2.79
TCAGATAGGTAAATGCTAGGTGAAAGTCCGATCT,-0.114,0.46,-0.0618,0.329,-0.66,0.824,0.231,2.17,3.59,2.99
ACTAGCAGGCCAAGTTTGGGTCACTCCAACAAAG,0.154,0.00504,-0.19,0.664,-0.49,1.18,-0.0331,-0.0928,-0.803,-0.387
CCTAGTTGGTCAGGAGGTCACTCACCGGATATGA,3.08,2.85,1.57,2.79,0.66,3.54,2.76,3.43,1.11,2.75
TCTAGCAGGCGAGAGGGTCACTCAAGAGGTACGG,0.647,0.656,-0.616,1.05,-1.27,2.03,0.765,1.64,1.43,1.6
TGAATGAGGCTATAAGATCAGGGAACGTTGCAAA,-0.518,-0.611,-0.669,-0.726,-0.998,-0.176,0.387,0.203,0.0907,-0.0194
AGAACGAGGGCAATGAGTTGATAGCGCGGGTGGC,0.136,0.127,-0.734,-0.343,-0.754,1.25,0.897,0.618,-0.31,0.0829
ACTGTTAGTTGACTTAGGGCAACCGATACGACGC,0.539,0.575,0.206,0.367,1.15,0.0221,0.731,0.221,0.105,-0.111
ATCGAAAGGTCGAAGGGGAGTATACCCACCCGAA,4.05,3.15,0.303,2.7,0.76,4.19,3.19,2.91,1.16,1.99
TCTTGTAGATCAATGGAGGTTAAGAAAGTGCGCT,0.901,2.8,0.173,1.3,-0.0128,1.52,-0.31,1.5,2.83,2.18
TCTGCTAGGTCAACGATAGTCAGCTAATCTGCTA,3.23,2.35,-0.23,1.4,-0.0504,3.14,2.53,3.15,1.95,2.82
ACAGACAGGTGATGAAGGTAACTCAGGCTATCAT,-0.17,-0.295,-0.208,-0.204,-0.527,0.152,0.816,-0.0244,-0.0108,-0.132
CCTCCTAGGTCATGGTCAGCTAATCTACAGTATG,3.85,2.79,0.804,2.24,0.0954,3.8,2.72,2.89,0.958,2.09
